The panel holds about 83,000 compounds, 20% with a hit somewhere; the sample as a whole holds those more often.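 48-hour exposure, single concentration, 96-well plates; percent growth endpoint where 0 means no net growth. Active: below 10.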 Active and inactive are the calls of the source.

The test concerns NCI-H460 lung. Put plainly: NCI-60 one-dose screen, 48 h (100 = growth as untreated, 0 = no growth, -100 = all killed). The conditions noted are these: 10 µM unless noted.
Consider `Cc1ccc(C(=O)Nc2cc(-n3cnc(F)c3)cc(C(F)(F)F)c2)cc1C#Cc1cnc2cccnn12`, for which the growth was 70.5% (inactive).

As for `O=C(N/N=C/c1ccc(-c2cccc([N+](=O)[O-])c2)s1)c1[nH]c2ccc(Br)cc2c1-c1ccccc1`, the growth is 84.6% (inactive).

In the case of `Nc1cc2ccccc2c(=O)n1NC(=O)c1ccccc1`, the growth is 105% (inactive).

With `C[C@@H]1[C@H]2C[C@@H](C[C@H]1NCc1nc3ccccc3n1C1CCCCCC1)C2(C)C`, the growth is 56.3% (inactive).

Consider `COc1cc2cc(C(=O)N3C[C@@H](CCl)c4c3cc(OC(=O)N(CCC(=O)N3CCN(C)CC3)[C@H]3CCSSC3)c3ccccc43)[nH]c2c(OC)c1OC`, for which the growth was -72.6% (active).

Turning to `Cc1cn(-c2cc(NC(=O)c3ccc(C)c(-n4cc(-c5cnc6cccnn56)nn4)c3)cc(C(F)(F)F)c2)cn1`, the growth is 102% (inactive).

Turning to `Cn1cc(-c2cc(N)n3nc(-c4c[nH]c5ccc(F)cc45)cc3n2)c2cccnc21`, the growth is -50.6% (active).

As to `FC(F)(F)c1cc2c(Cl)ncnc2n1CCN1CCOCC1`, the growth was 86% (inactive).

In the case of `CCOC(=O)/C(F)=C/C1CC1C1CCN(C(=O)OC(C)(C)C)CC1` (stereo not drawn), the growth is 98.1% (inactive).

Turning to `O=C(Nc1ccc(-c2ccc3c(c2)NC(=O)/C3=C\c2ccc[nH]2)cc1)Nc1cccc(Cl)c1`, the growth is 1.16% (active).

As to `O=Cc1cncc(-c2ccc3ncnc(N4CCc5cc(F)c(Cl)cc54)c3c2)c1`, the growth is 25.2% (inactive).

On to `Fc1ccc(F)c(CNc2nc(SCCN3CCOCC3)nc3c2cnn3CC(Cl)c2ccc(Br)cc2)c1` (stereo not drawn), for which the growth is 6.7% (active).

On to `Cc1nc(N)ncc1-c1ccc2ncnc(N3CCc4cc(F)c(Cl)cc43)c2c1`, for which the growth is 76.7% (inactive).

As for `O=C(Cn1c(/C=C/c2ccc([N+](=O)[O-])cc2)nc2ccccc2c1=O)Nc1ccccc1`, the growth was 52.5% (inactive).

With `Nc1nc2cc(-c3ccc4ncnc(NCc5ccccc5)c4c3)ccc2o1`, the growth is 7.02% (active).

Turning to `COc1ccc(-c2nc3ccc(-c4nnc(SCc5ccccc5)o4)cc3[nH]2)cc1`, the growth is -15.7% (active).

`O=C(OCCOCCO)N(c1cccc(Br)c1)c1nc(SCCN2CCOCC2)nc2c1cnn2CC(Cl)c1ccc(Br)cc1` (stereo not drawn): the growth was 8.55% (active).

Regarding `Oc1ccc(Cl)c(Nc2nc(SCCN3CCOCC3)nc3c2cnn3CC(Cl)c2ccc(Br)cc2)c1` (stereo not drawn), the growth was 10.1% (inactive).

For the molecule `O=C1/C(=C/C=C/c2ccco2)SC(=S)N1CC(=S)C1C=CS(=O)(=O)C1` (stereo not drawn), the growth was 29.2% (inactive).

Take `COC(=O)c1cc(C(=O)CBr)n2c1ccc1c3ccccc3ccc12`: the growth was 39.4% (inactive).

`Cc1ccc(-c2cc(C(=O)N=Nc3c(O)[nH]c4ccc(F)cc34)c3ccccc3n2)cc1`: the growth is 1.25% (active).

With `Nc1cc(-c2c[nH]c3ccc(F)cc23)nc2cc(-c3c[nH]c4ccccc34)nn12`, the growth is 3.08% (active).

With `COc1cc(NC(=O)CSc2nnc(-c3ccc(-c4nc5ccc(Cl)cc5[nH]4)cc3)o2)cc(OC)c1OC`, the growth is 29% (inactive).

For the molecule `COc1ccc(C(=O)NNC(=O)CSc2nc3sc4c(c3c(=O)n2-c2ccc(Cl)cc2)CCCC4)cc1`, the growth is 87.2% (inactive).

As for `CN(CCSSCCN1CCOCC1)C(=O)Oc1cc2c(c3ccccc13)[C@H](CCl)CN2C(=O)c1cc2cc(OCCCN3CCC3)ccc2[nH]1`, the growth is -23.3% (active).

With `O=C(Cc1c(-c2ccccc2[N+](=O)[O-])n(-c2ncnc3c2c(-c2ccccc2)c(-c2ccccc2)n3Cc2ccccc2)[nH]c1=O)c1ccc(Cl)c(Cl)c1`, the growth was 15.9% (inactive).

As to `O=C(c1ccc(Cl)cc1)C1[C@H](c2ccccc2Cl)[C@@H](c2ccccc2)NC12C(=O)Nc1ccc(Br)cc12` (stereo partly drawn), the growth was -78.8% (active).

As to `Cc1cccc(-c2ccccc2Oc2ccc3nnc(Cl)n3n2)c1`, the growth is 109% (inactive).

With `CCC1(OC(=O)c2ccccc2SSCCOC(=O)CCCCC2SCC3NC(=O)NC32)C(=O)OCc2c1cc1n(c2=O)Cc2cc3ccccc3nc2-1` (stereo not drawn), the growth is 13.3% (inactive).

For the molecule `COc1ccc(/C=C/c2nc3ccccc3n3c(-c4cccc([N+](=O)[O-])c4)nnc23)cc1`, the growth was -35.6% (active).

In the case of `Cc1ccc(C(=O)Nc2cc(-c3ccncc3)cc(C(F)(F)F)c2)cc1C#Cc1cnc2cccnn12`, the growth is 51.8% (inactive).

With `COc1ccc(N=Nc2c(N)nn3c(N)c(C#N)c(-c4ccccc4)nc23)cc1`, the growth is 16.1% (inactive).

For `N#Cc1ccc(C(=O)NNC(=O)CSc2nc3sc4c(c3c(=O)n2-c2ccc(Cl)cc2)CCCC4)cc1`, the growth was 51.8% (inactive).

The values are drawn from PubChem BioAssay (NCI).
